Bioassay records as filed in PubChem.
Only some compounds are listed: those with a hit (about 12% of all), similar ones and a draw of the others.
HP1b binding inh = blocks HP1-beta chromodomain binding to methylated histone tails; 390,000 tested, 0.56% active; AlphaScreen HP1-beta / biotin-H3K9me3 peptide binding; Potency, µM (series often up to 114 µM), without a hit: at the highest dose activity change, negative = inhibition, actives largely listed as inhibitors; P83916; further: nearly all actives have a fitted effect of over 70% in size
Target sequence (P83916 whole entry, looked up): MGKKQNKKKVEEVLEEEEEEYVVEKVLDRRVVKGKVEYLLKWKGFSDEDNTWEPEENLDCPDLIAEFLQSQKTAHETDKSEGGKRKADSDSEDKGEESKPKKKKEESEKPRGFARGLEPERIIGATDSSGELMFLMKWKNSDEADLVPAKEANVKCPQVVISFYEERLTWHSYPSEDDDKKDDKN
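HP1-beta protein (50 nM final) preincubated 30 min at room temperature with biotinylated H3(1-18)K9me3 peptide (50 nM) in PBS pH 7.4, 0.01% Tween-20, then compound added for 30 min. AlphaScreen streptavidin donor/nickel chelate acceptor beads (10 ug/mL final), 30 min dark, luminescence read.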
JMJD2A Tudor = inhibitors of human JMJD2A Tudor domain | O75164 | AlphaScreen JMJD2A-Tudor / H3K4me3 peptide binding | AID 504339 | 390,000 tested, 4.4% active | Potency, µM (series often up to 114 µM), inactives show at the highest dose activity change, negative = inhibition, most hits filed as inhibitors; further: on the % scale 0 is the no-effect control and ±100 the full control effect; nearly all actives have a fitted effect of over 50% in size
Sfp inh = inhibitors of Bacillus subtilis Sfp phosphopantetheinyl transferase. Q9F4F7. 310,000 tested, 3.5% active. Biochemical Sfp PPTase activity, qHTS. Potency, µM, for inactives: largest response in the series, negative = inhibition, actives largely listed as inhibitors;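 further: the enzyme is Sfp with the accession as filed and its product quenches rhodamine fluorescence; 0% = enzyme reaction without inhibitor and -100% = no enzyme wells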
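With Hepes-Na pH 7.6 buffer containing 10 mM MgCl2, Sfp (15 nM) modified BHQ-2-YbbR (12.5 uM) using rhodamine-CoA (5 uM). Two reads 30 minutes apart at 525/598 nm yielded each well's rate.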
G9a block = blocks human histone lysine methyltransferase G9a | Potency, µM (doses to about 102 µM), for the others: top-dose activity, negative = inhibition, most hits filed as inhibitors | 350,000 tested, 8.8% active | G9a H3K9 monomethylation, AlphaScreen, 2 h | AID 504332 | Q96KQ7; further: on the % scale 0 is the no-effect control and ±100 the full control effect; nearly all actives have a fitted effect of over 75% in size
Target sequence (Q96KQ7 913-1193 limits assumed): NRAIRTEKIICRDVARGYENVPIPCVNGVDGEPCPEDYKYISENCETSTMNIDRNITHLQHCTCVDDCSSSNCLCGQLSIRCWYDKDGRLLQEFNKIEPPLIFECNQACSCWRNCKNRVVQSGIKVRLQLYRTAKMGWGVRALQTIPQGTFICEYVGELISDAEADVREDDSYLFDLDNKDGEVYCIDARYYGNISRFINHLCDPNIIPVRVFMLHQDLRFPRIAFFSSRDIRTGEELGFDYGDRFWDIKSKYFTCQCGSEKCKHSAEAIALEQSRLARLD
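Chemiluminescent proximity detection of H3K9 monomethylation, read after 10 min bead incubation in the dark. Reaction: 20 nM G9a, 500 nM biotin-H3K9 peptide, 20 uM SAM cofactor, 2 h, room temperature, following 15 min enzyme-compound preincubation.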
BAZ2B block = inhibitors of human BAZ2B bromodomain | Q9UIF8 | AlphaScreen BAZ2B-H3K14Ac peptide displacement | Potency, µM (highest dose often 114 µM), inactives show at the highest dose activity change, negative = inhibition, actives largely listed as inhibitors | 360,000 tested, 4.4% active | AID 504333; further: on the % scale 0 is the no-effect control and ±100 the full control effect; nearly all actives have a fitted effect of over 60% in size
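AlphaScreen displacement: compounds (up to 110uM) incubated 30 min at room temperature with a preformed 50 nM BAZ2B/50 nM biotinylated H3K14Ac peptide complex in PBS pH 7.4 with Tween-20. Donor and acceptor beads at 10 ug/mL final added, 20 min light-protected before reading.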
PLK1 PBD block = inhibitors of human PLK1 polo-box domain binding; Plk1 PBD binding of FITC phosphopeptide, fluorescence polarization; AID 720504; P53350; 360,000 tested, 2.8% active; Potency, µM, inactives show max response, negative = inhibition, hits mostly inhibitors; further: series mostly up to about 57 µM; on the % scale 0 is the no-effect control and ±100 the full control effect; nearly all actives have a fitted effect of over 65% in size
An asterisk follows results filed as active; ? = inconclusive; / = no result shown; ! = not confirmed by another sample; [ ] = another dose, or the depositor's remark. The call rests on the fitted dose curve; in most records, active means well fitted curve in the direction sought with a large enough effect; inconclusive means small, poorly fitted or top-dose-only effect, or another doubt; inactive means no such curve, though single readings can be large; an effect the other way counts as inactive or inconclusive. Potency means the concentration at half of the fitted maximal effect.

SMILES | HP1b binding inh | JMJD2A Tudor | Sfp inh | G9a block | BAZ2B block | PLK1 PBD block
CCOC(=O)C1CCN(Cc2ccc(O)c(OC)c2)CC1 | ? | 3.2µM* | -4% | 32µM* | ? | 0%
C=CCNC(=O)c1ccc2c(=O)n(CCCN3CCCC3=O)c(=S)[nH]c2c1 | 11% | 50µM* | 79µM* | ? | ? | -9%
Brc1ccccc1OCCCCN1CCCCC1 | 21% | -10% | 1% | 25% | 4% | 2%
CCCCOc1ccc(N2C(N)=NC(N)=NC23CCCCC3)cc1 | -1% | -26% | 1% | ? | 1% | -9%
COCCN1C(=O)C(=O)/C(=C(/O)c2ccc(C)cc2)C1c1ccccn1 (stereo unspecified) | 9% | -35% | 2% | 50µM* | -31% | -13%
Cc1cccc(C)c1OCC(C)N (stereo unspecified) | 19% | -24% | -21% | -2%[59 µM] | -36% | -12%
COc1ccc(C(C(=O)NC2CCCC2)N(CC2CCCO2)C(=O)Cc2cccs2)cc1OC (stereo unspecified) | 27% | -10% | 8% | 5% | -16% | -10%
COc1ccc(NS(=O)(=O)c2ccc3c(c2)OCCO3)cc1OC | 17% | -11% | 11% | ? | -3% | 2%
COc1ccc2c(=O)c3c(=O)n(-c4ccccc4)c(-c4ccc(C)cc4)nc3oc2c1 | 11% | -13% | -3% | / | 0% | -2%
O=C(Nc1nnc(-c2ccc(Br)cc2)o1)c1cccc(N2C(=O)CCC2=O)c1 | 34% | -21% | / | -33% | 71µM* | -4%
COCCCNC(=O)CN(c1ccc(OC)cc1)S(=O)(=O)c1ccc(NC(C)=O)cc1 | 22% | -23% | 8% | 35%[12.7 µM] | -21% | -8%
Cc1ccc(CNC(=O)C2=CCN(S(=O)(=O)c3ccc(C)cc3)CC2)cc1 | / | / | -14% | 32µM* | 3% | /
O=C(CN1CCN(c2ccc(O)cc2)CC1)NC(=O)NCc1ccco1 | ? | -13%[57.1 µM] | 40µM* | 7.9µM* | -36% | -9%
COc1c(/C=N/NC(=O)c2ccncc2)c(CCN(C)C(C)=O)cc2c1OCO2 | 3% | 3% | 14% | 50µM* | -13% | -5%
Cc1ccc(N2CCN(C(=O)c3noc4c3COc3ccc(C)cc3-4)CC2)c(C)c1 | 32% | -15% | / | -22%[59 µM] | -11% | /
COC1=C(Nc2ccccc2)C(=O)C(OC)=C(Nc2ccccc2)C1=O | 20%[57 µM] | -17% | / | / | / | 0%
Cc1cc(NS(=O)(=O)c2ccc(NC(=S)NC(=O)c3cccnc3)cc2)no1 | 7% | 32µM* | -5% | 45µM* | ? | -14%
O=C(Nc1nnc(-c2ccc(Cl)cc2)o1)c1ccc(N2C(=O)CCC2=O)cc1 | 19% | -14% | 27% | 43%[59 µM] | -26% | -1%
Cc1ccc(-n2c(C)cc(C3=NNC(=NC4CC4)SC3)c2C)cc1C | ? | 50µM* | -29% | 45µM* | 50µM* | -3%
COc1ccc(S(=O)(=O)Nc2ccc(-n3cnnn3)cc2)cc1Br | 26% | -6% | / | 56µM* | -6% | -7%
O=c1c2ccccc2nc(COc2ccccc2)n1/N=C/c1ccco1 | 9% | -19% | -16% | 3% | -4% | -11%
CCCNCC(=O)Nc1cccc(S(=O)(=O)NC2=NCCCCC2)c1 | ? | 1µM* | / | / | / | 0%
CC(=NNC(=S)Nc1ccccc1)c1ccccn1 | / | / | / | / | / | -2%
Cc1ccc(C)c(N2CCN(C(=O)Cn3nc(Cc4cccnc4)c4ccccc4c3=O)CC2)c1 | 5% | ? | / | -29%[59 µM] | ? | /
Cc1ccc(N(CC(=O)N2CCOCC2)S(=O)(=O)c2ccccc2)cc1 | 62% | 3%[57.1 µM] | 15% | 1%[59 µM] | -13% | -17%
SMILES | HP1b binding inh | JMJD2A Tudor | Sfp inh | G9a block | BAZ2B block | PLK1 PBD block
O=C(COC(=O)c1cc([N+](=O)[O-])ccc1N1CCOCC1)Nc1ccc(Cl)cc1 | -16% | ? | 13% | ? | -37% | 0%
c1ccc(Nc2ccccc2)cc1 | 28% | -13% | / | ? | -2% | -3%
CC(C)(C)OC(=O)NCCCCCNC(=O)c1[nH]cnc1C(=O)Nc1ccon1 | 48% | -9% | / | 8%[0.501 µM] | 56µM* | 4%
COC(=O)C1=C(C)N(C)C(C)=C(C(=O)OC)C1c1ccccc1C | 23% | -3% | -7% | -6% | -2% | -1%
Cc1cccc(/C=C2/Sc3ccc(C(=O)NCCCN4CCOCC4)cc3NC2=O)c1 | / | / | 50µM* | 1%[59 µM] | ? | /
COCCCN1C(=O)C(=O)/C(=C(/O)c2ccc(C)cc2)C1c1ccccc1 (stereo unspecified) | 2% | ? | 23% | 50µM* | -8% | -6%
Nc1c(N=Nc2ccc(-c3ccc(N=Nc4cc(S(=O)(=O)O)c5ccccc5c4N)cc3)cc2)cc(S(=O)(=O)O)c2ccccc12 | / | / | 45µM* | 3.5µM* | / | /
Cc1cc(N2CCN(C)CC2)ccc1NC(=O)c1ccc(-c2ccc(Cl)cc2)o1 | ? | 40µM* | / | 32µM* | 35µM* | -21%
CCOc1nc(OCC)c2[nH]c(C(=O)O)c(Br)c2n1 | -7% | 25µM* | / | / | / | -6%
O=C(Nc1ccc(Cl)cc1)[C@@H]1[C@@H]2C(=O)N(c3ccc(Cl)cc3Cl)C(=O)[C@@H]2[C@H]2C=CC=NN21 | / | / | -10% | ? | ? | /
COc1ccc2c(c1)CCc1sc(NC(=O)c3ccc(Br)cc3)nc1-2 | 34% | -28% | / | ? | -1% | /
COC(=O)c1ccc(NC(=O)c2cc3cc(C)ccc3n2C)cc1 | 31% | -5% | / | -3%[59 µM] | -4% | /
OCCN1CCN(CCOc2cccc(Cl)c2)CC1 | 26% | ? | 6% | / | ? | -3%
Clc1ccccc1CN1CCN(/N=C/C=C/c2ccco2)CC1 | ? | 45µM* | 56µM* | / | 32µM* | -2%
CC(C)n1cnc2c(NCc3ccccc3)cc(N[C@H](C)CO)cc21 | ? | 56µM* | / | / | / | -20%
CCCN1Cc2cccc(C(=O)N3CCN(c4cc(Cl)ccc4C)CC3)c2C1=O | 25% | -9% | 3% | -80% | 15% | -19%
CN(C)S(=O)(=O)c1cccc(NC(=O)c2ccc(N3CCOCC3)c([N+](=O)[O-])c2)c1 | -5% | -33% | ? | 50µM* | ? | -4%
CC1(C)Cc2c(c(N3CCOCC3)nc3sc(C(N)=O)c(N)c23)CO1 | 19% | -10% | 14µM* | 4%[12.7 µM] | -32% | -6%
CCOC(=O)c1cc(CC)sc1NC(=O)c1cc([N+](=O)[O-])ccc1N1CCOCC1 | -33% | -24%[57.1 µM] | 0% | 11µM* | -11% | ?
